# From PubChem BioAssay (Tox21)
# “And” between values parts separate entries of the source, which are not always exact repeats. Identical values can stand only once. Records with an inconclusive call do not appear. Where a call stands in place of a potency, no number is given. The source made the active and inactive calls. Calls come from the whole dose curve; as a rule, active = well fitted curve in the direction sought with a large enough effect in the repeat runs; inconclusive = weak or mixed curves; inactive = no such curve, though single readings can be large; an effect the other way counts as inactive or inconclusive.
# Experiments:
# [1] = qHTS assay to identify small molecule antagonists of the retinoid acid receptor (RAR) signaling pathway - cell viability counter screen (AID 1159551); note: nearly all actives have a fitted effect of over 35% in size; note: potency is the fitted concentration of half-maximal effect
# Summary of the method: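 In this counter screen, the RARE-luciferase line C3RL4 was exposed for 6 h at 37 C and 5% CO2 to compounds with retinol at 1 uM final. Cellular ATP, read by luminescence, served as the viability measure.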
# [2] = qHTS assay to identify small molecule antagonists of the retinoic acid receptor (RAR) signaling pathway (AID 1159552; note: nearly all actives have a fitted effect of over 50% in size)
# Summary of the method: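 Overnight-plated C3RL4 reporter cells get compound, then retinol to 1 uM final; plates sit 6 hr at 37 C, 5% CO2. A luciferase reagent is added and light output recorded after 30 min at room temperature.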
# [3] = qHTS assay to identify small molecule agonists of the retinoic acid receptor (RAR) signaling pathway (AID 1159553); note: potency is the fitted concentration of half-maximal effect
# Summary of the method: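 In this cell-based screen, 1,000 C3RL4 cells per well were cultured overnight, dosed with test chemicals in DMSO for 6 hr, and assessed for RARE luciferase luminescence.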
# [4] = qHTS assay to identify small molecule antagonists of the estrogen related receptor (ERR) signaling pathway from Tox21 library - cell viability counter screen (AID 1224834); note: nearly all actives have a fitted effect of over 30% in size; note: potency is the fitted concentration of half-maximal effect
# Summary of the method: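 Counter screen run in ERR cells (2,000 cells/well): cells pre-incubated 6 h, then treated with compounds for 17.5 h at 37 C. Fluorescence was read 30 min after CellTiter-Fluor addition.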
# [5] = qHTS assay to identify small molecule antagonists of the estrogen related receptor (ERR) signaling pathway - cell viability counter screen (AID 1224818); note: series mostly up to about 46 µM
# Summary of the method: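 Viability of ERR cells, CellTiter-Fluor fluorescence; 17.5 h compound exposure at 37 C, DMSO vehicle; 30 min reagent incubation at 37 C/5% CO2.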
# [6] = qHTS assay to identify small molecule antagonists of the estrogen related receptor (ERR) signaling pathway (AID 1224819;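 note: luminescence from an ERR-driven luciferase reporter measured with One-Glo reagent; series mostly up to about 46 µM; nearly all actives have a fitted effect of over 50% in size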)
# Summary of the method: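 Seed ERR cells 2,000/well; rest 6 h at 37 C/5% CO2; pin compounds in DMSO; incubate 18 h at 37 C; add One-Glo; wait 30 min at room temperature; measure luminescence.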
# [7] = qHTS assay to identify small molecule agonists of the estrogen related receptor (ERR) signaling pathway (AID 1224820)
# Summary of the method: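 After 6 h plating (2,000 cells/well) and 18 h compound treatment at 37 C, ERR cells were lysed with One-Glo and luminescence read after 30 min at room temperature.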
# [8] = qHTS assay to identify small molecule antagonists of the estrogen related receptor signaling pathway with the pleiotropic PPARgamma coactivator (PGC) cell viability counter screen (AID 1224822; note: series mostly up to about 46 µM)
# Text: National Center for Advancing Translational Sciences [NCATS]
# NIH Chemical Genomics Center [NCGC]
# U.S. Environmental Protection Agency [EPA]
# National Institutes of Environmental Health Sciences [NIEHS]
# National Toxicology Program [NTP]
# U.S. Food and Drug Administration [FDA]
# Estrogen related receptors (ERRs), the first orphan nuclear receptors discovered, play an important role in the control of cellular energy metabolism. ERRs are required for high-energy production in response to the environmental challenges. The pleiotropic PPARgamma coactivator (PGC) is a major partner of ERR and a key regulator in energy homeostasis. Together they have been implicated in the etiology of metabolic disorders such as Type 2 diabetes and metabolic syndrome. ERR-alpha was also identified as an adverse marker for breast cancer progression; ERR-alpha-positive tumors have a poor prognosis. To screen and to identify environmental compounds that perturb the ERR and PGC/ERR signaling pathways could provide valuable information for potential therapeutic or preventive measures in the treatment of metabolic disease. To differentiate true PGC/ERR antagonists or agonist from cytotoxic substances, the assay is multiplexed with cell viability assay.
# Tox21 Assay Protocol Summary:
# The PGC/ERR cells were dispensed at 2,000 cells/5 ul/well in 1536-well white plates using a Multidrop dispenser. After the assay plates were incubated at a 37 C/5% CO2 incubator for 6 hours, 23 nL of compounds dissolved in DMSO, positive and negative controls or DMSO only was transferred to the assay plate by a pin tool. The plates were incubated at 37 C for 17.5 hours. 1 ul/well of CellTiter-Fluor reagent was added into the assay plates using a Flying Reagent Dispenser. After 30 min incubation at 37 C/5% CO2, the fluorescence intensity in the plates was measured using a ViewLux plate reader.
smiles,measurement,setting,value
C[N+](C)(C)CC1CO1 (centres undefined),Potency,[1],inactive
same,Potency,[2],inactive
same,Potency,[3],inactive
same,Potency,[4],inactive
NC(=S)c1c(Cl)cccc1Cl,Potency,[1],inactive
same,Potency,[2],inactive
same,Potency,[3],inactive
same,Potency,[4],inactive
CCOc1cccc(C2(N3CCN(c4ccccc4)CC3)CCC(C)CC2)c1 (centres undefined),Potency,[1],inactive
same,Potency,[2],inactive
same,Potency,[3],inactive
same,Potency,[4],inactive
CNC(=O)Oc1cccc(N=CN(C)C)c1,Potency,[1],inactive
same,Potency,[2],inactive
same,Potency,[3],inactive
same,Potency,[4],inactive
C[C@H]1O[C@H](OC2[C@@H](O)[C@@H](O)C(O)[C@H](O)[C@H]2O)[C@@H](N)C[C@@H]1N=C(N)C(=O)O (some centres undefined),Potency,[1],inactive
same,Potency,[2],inactive
same,Potency,[3],inactive
same,Potency,[4],inactive
C=C(C)C(=O)OCCCCOC(=O)C(=C)C,Potency,[1],inactive
same,Potency,[2],inactive
same,Potency,[3],inactive
same,Potency,[4],inactive
N#CC1(N=NC2(C#N)CCCCC2)CCCCC1,Potency,[1],inactive
same,Potency,[2],inactive
same,Potency,[3],inactive
same,Potency,[4],inactive
C=CC(=O)OCC,Potency,[1],inactive
same,Potency,[2],inactive
same,Potency,[3],inactive
same,Potency,[4],inactive
COc1cc(CC(C)N)c(OC)cc1Br (centres undefined),Potency,[1],inactive
same,Potency,[2],inactive
CC(C)(C)NCC(O)c1cc(Cl)c(N)c(C(F)(F)F)c1 (centres undefined),Potency,[1],inactive
same,Potency,[2],inactive
same,Potency,[3],inactive
CCOP(=O)(SC(C)CC)N1CCSC1=O (centres undefined),Potency,[1],inactive
same,Potency,[2],inactive
same,Potency,[3],inactive
same,Potency,[4],inactive
CCCN(CCC)c1c([N+](=O)[O-])cc(C(C)C)cc1[N+](=O)[O-],Potency,[1],inactive
same,Potency,[2],inactive
same,Potency,[3],inactive
same,Potency,[4],inactive
CCc1cnc(C2=NC(C)(C(C)C)C(=O)N2)c(C(=O)O)c1 (centres undefined),Potency,[1],inactive
same,Potency,[2],inactive
same,Potency,[3],inactive
same,Potency,[4],inactive
CC(C)(C)CC(C)(C)c1ccc(O)cc1,Potency,[1],43.3 µM (active)
Cc1cccc(C)c1NC1=NCCCS1,Potency,[1],inactive
same,Potency,[2],inactive
same,Potency,[3],inactive
same,outcome,[5],inactive
same,outcome,[6],inactive
same,outcome,[7],inactive
same,outcome,[8],inactive
same,Potency,[4],inactive
O=C(O)CCCOc1ccc(Cl)cc1Cl,Potency,[1],inactive
same,Potency,[2],inactive
same,Potency,[3],inactive
same,outcome,[5],inactive
same,outcome,[8],inactive
same,Potency,[4],inactive
C[C@]12CC[C@H]3[C@@H](CCC4=CC(=O)CC[C@@H]43)[C@@H]1CC[C@@H]2OC(=O)CCc1ccccc1,Potency,[1],inactive
same,Potency,[2],inactive
same,Potency,[3],inactive
same,Potency,[4],inactive
CC(C)c1ccc(NC(=O)N(C)C)cc1,Potency,[1],inactive
same,Potency,[2],inactive
same,Potency,[3],13.7 µM (active)
CC(=O)NNc1ccccc1,Potency,[1],inactive
same,Potency,[2],inactive
same,Potency,[3],inactive
C=CCOC(=O)C(C)(C)OC(=O)c1cc(-n2c(=O)cc(C(F)(F)F)n(C)c2=O)ccc1Cl,Potency,[1],inactive
CCC1(CCC(C)C)C(=O)NC(=O)NC1=O,Potency,[1],inactive
same,Potency,[2],inactive
same,Potency,[3],inactive
same,Potency,[4],inactive
CC(Oc1cccc(Cl)c1)C(=O)O (centres undefined),Potency,[1],inactive
same,Potency,[2],inactive
same,Potency,[3],inactive
same,Potency,[4],inactive
CC(C)(C)N(NC(=O)c1ccc(Cl)cc1)C(=O)c1ccccc1,Potency,[1],inactive
same,Potency,[2],inactive
same,Potency,[3],inactive
same,Potency,[4],12.1 µM (active)
Cc1ccccc1,Potency,[1],inactive
same,Potency,[2],inactive
same,Potency,[3],inactive
same,Potency,[4],inactive
CN(C)C(=O)Nc1cccc(OC(=O)NC(C)(C)C)c1,Potency,[1],inactive
same,Potency,[2],inactive
same,Potency,[3],inactive
same,Potency,[4],inactive
Clc1ccc(Cl)c(Cl)c1,Potency,[1],inactive
same,Potency,[2],inactive
same,Potency,[3],inactive
same,Potency,[4],inactive
Clc1ccc2ccccc2c1,Potency,[1],inactive
same,Potency,[2],inactive
same,Potency,[3],inactive
same,Potency,[4],inactive
CCCN(CCOc1c(Cl)cc(Cl)cc1Cl)C(=O)n1ccnc1,Potency,[1],inactive
same,Potency,[2],inactive
same,Potency,[3],inactive
CCOP(=S)(OCC)SCSc1cc(Cl)ccc1Cl,Potency,[1],inactive
same,Potency,[2],inactive
same,Potency,[3],inactive
same,Potency,[4],inactive
CCOC(=O)c1cn2nc(OP(=S)(OCC)OCC)cc2nc1C,Potency,[1],inactive
O=C(N[C@H]1CN2CCC1CC2)c1ccc2c(c1)OCCO2,Potency,[1],inactive
same,Potency,[2],inactive
same,Potency,[3],inactive
same,Potency,[4],inactive
C[C@H](N)[C@H](O)c1ccc(O)c(O)c1,Potency,[1],inactive
same,Potency,[2],inactive
same,Potency,[3],inactive
same,Potency,[4],inactive
COc1ccc(C(=O)c2c(C)n(CCN3CCOCC3)c3ccccc23)cc1,Potency,[1],inactive
same,Potency,[2],inactive
same,Potency,[3],inactive
c1ccc2sc(SNC3CCCCC3)nc2c1,Potency,[1],inactive
same,Potency,[2],inactive
same,Potency,[3],30.3 µM (active) and 68.6 µM (active)
same,Potency,[4],inactive
C[C@H]1[C@@H]2Cc3ccc(O)cc3[C@@]1(C)CCN2C,Potency,[1],inactive
same,Potency,[2],inactive
same,Potency,[3],inactive
same,Potency,[4],inactive
CCSCc1ccccc1OC(=O)NC,Potency,[1],inactive
same,Potency,[2],inactive
same,Potency,[3],inactive
same,Potency,[4],inactive
NP(N)(=O)NC(=O)c1ccc(F)cc1,Potency,[1],inactive
same,Potency,[2],inactive
same,Potency,[3],inactive
same,Potency,[4],inactive
O=C=NC1CCCCC1,Potency,[1],inactive
same,Potency,[2],inactive
same,Potency,[3],1.94 µM (active)
same,Potency,[4],inactive
CC(C)CCON=O,Potency,[1],inactive
same,Potency,[2],inactive
same,Potency,[3],inactive
same,Potency,[4],inactive
CCC1CCC(=O)O1 (centres undefined),Potency,[1],inactive
same,Potency,[2],inactive
same,Potency,[3],inactive
same,Potency,[4],inactive
CCCCCCCCCCCCN(C)C,Potency,[1],inactive
same,Potency,[2],inactive
same,Potency,[3],inactive
same,Potency,[4],inactive
